Assay [1] can be described thus: NCI Yeast Anticancer Drug Screen. Data for the rad50 strain (AID 155).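 Note: 0% = growth of vehicle-only cultures of the same strain.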 Particulars: S. cerevisiae rad50 strain growth inhibition, stronger effect = higher value. In short, it runs like this:
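Growth of the mutant yeast was measured after compound exposure and referenced to vehicle-treated cultures.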

A short description of assay [2]: NCI Yeast Anticancer Drug Screen. Data for the mec2-1 strain (AID 157). Particulars: S. cerevisiae mec2-1 strain, stronger effect = higher value. In short, it runs like this:
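Mutant yeast (mec2-1) grown with compound; growth inhibition relative to vehicle control reported.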

Assay [3] in a line: NCI Yeast Anticancer Drug Screen. Data for the sgs1 mgt1 strain (AID 161).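 Note: 0% = growth of cultures given vehicle only.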 The conditions noted are these: S. cerevisiae sgs1 mgt1 strain, stronger effect = higher value. In short, it runs like this:
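Compounds are added to genetically altered yeast, and growth is compared with cultures given vehicle alone to give percent inhibition.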

The nature of assay [4]: NCI Yeast Anticancer Drug Screen. Data for the cln2 rad14 strain (AID 165).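 Note: 0% = growth equal to vehicle treated cultures.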 Particulars: S. cerevisiae cln2 rad14 strain, stronger effect = higher value. In short, it runs like this: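 Readout is yeast growth inhibition versus vehicle-treated controls, using a strain with cln2 and rad14 alterations exposed to compound.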
The nature of assay [5]: NCI Yeast Anticancer Drug Screen. Data for the bub3 strain (AID 167). Particulars: S. cerevisiae bub3 mutant strain, stronger effect = higher value. In short, it runs like this:
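Whole-cell yeast assay. The mutant strain was incubated with compounds, and growth inhibition was determined by comparison with vehicle-treated cells.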

Assay [6] can be described thus: NCI Yeast Anticancer Drug Screen. Data for the mlh1 rad18 strain (AID 175). Particulars: S. cerevisiae mlh1 rad18 strain growth inhibition, stronger effect = higher value. In short, it runs like this: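 Genetically defined yeast (DNA repair-deficient) exposed to compounds; growth inhibition determined relative to vehicle.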
[7] abbreviates: at 5.0 µM (retest, dose inferred, filed as 0.5).
Where [8] appears, read: at 50.0 µM (retest, dose inferred, filed as 5.0).

Where “and” joins values, the source holds several entries; their conditions need not be identical. Identical values can stand only once. This is part of a sample that, as a whole, favours compounds with a hit. Of some 79,000 tested, about 15% had one in any assay. More than one record can exist for a structure, and the calls need not agree. Calls of active or inactive are those of the source. Cut-off read from the data, not from the text of the source: active = growth inhibition above about 70%; inactive = the rest.

With `O=S(c1cc(Cl)cc(Cl)c1O)c1cc(Cl)cc(Cl)c1O`, the growth inhibition in assay [1] (setting [7]) is 66% (inactive); in assay [1] (setting [8]) it was 99% (active); in assay [1] (at 50.0 µM) it was 99.2% (active); in assay [2] (setting [7]), 39% (inactive); in assay [2] (setting [8]), 100% (active); in assay [2] (at 50.0 µM), 99.5% (active). Besides, the growth inhibition in assay [3] (setting [7]) is 39% (inactive); in assay [3] (setting [8]), 100% (active); in assay [3] (at 50.0 µM), 98% (active); in assay [4] (setting [7]), 40% (inactive); in assay [4] (setting [8]), 99% (active); in assay [4] (at 50.0 µM) it was 99.5% (active). Moreover, the growth inhibition is 56% (inactive) in assay [5] (setting [7]); 100% (active) in assay [5] (setting [8]); 99.5% (active) in assay [5] (at 50.0 µM); 44% (inactive) in assay [6] (setting [7]); 99% (active) in assay [6] (setting [8]); 99.5% (active) in assay [6] (at 50.0 µM).

Turning to `O=C(C(c1ccccc1)c1ccccc1)C(c1ccccc1)c1ccccc1`, the growth inhibition in assay [1] (setting [7]) is 0% (inactive); in assay [1] (setting [8]) it was -12% (inactive); in assay [1] (at 50.0 µM), 25% (inactive); in assay [2] (setting [7]), -6% (inactive); in assay [2] (setting [8]) it was -13% (inactive); in assay [2] (at 50.0 µM), 0.85% (inactive). For the same molecule, the growth inhibition is -1% (inactive) in assay [3] (setting [7]); -18% (inactive) in assay [3] (setting [8]); 4.8% (inactive) in assay [3] (at 50.0 µM); 2% (inactive) in assay [4] (setting [7]); -30% (inactive) in assay [4] (setting [8]); 43.9% (inactive) in assay [4] (at 50.0 µM). The growth inhibition in assay [5] (setting [7]) is 0% (inactive); in assay [5] (setting [8]), 28% (inactive); in assay [5] (at 50.0 µM), -6.25% (inactive); in assay [6] (setting [7]), 0% (inactive); in assay [6] (setting [8]), -4% (inactive); in assay [6] (at 50.0 µM), 1.55% (inactive).

As to `O=c1c(Cl)c(Cl)cnn1-c1ccccc1`, the growth inhibition in assay [1] (setting [7]) was 33% (inactive); in assay [1] (setting [8]), 58% (inactive); in assay [1] (at 50.0 µM), 30.9% (inactive) and 6.8% (inactive); in assay [2] (setting [7]) it was 1% (inactive); in assay [2] (setting [8]) it was 22% (inactive); in assay [2] (at 50.0 µM), 45% (inactive) and -8.9% (inactive). For the same molecule, the growth inhibition in assay [3] (setting [7]) is -6% (inactive); in assay [3] (setting [8]), 14% (inactive); in assay [3] (at 50.0 µM) it was 35.7% (inactive) and -2.25% (inactive); in assay [4] (setting [7]) it was 17% (inactive); in assay [4] (setting [8]) it was 19% (inactive); in assay [4] (at 50.0 µM) it was 28.1% (inactive) and 13.8% (inactive). In addition, the growth inhibition is 10% (inactive) in assay [5] (setting [7]); 21% (inactive) in assay [5] (setting [8]); 23.9% (inactive) and -9.2% (inactive) in assay [5] (at 50.0 µM); 8% (inactive) in assay [6] (setting [7]); 26% (inactive) in assay [6] (setting [8]); 72.6% (active) and -13.8% (inactive) in assay [6] (at 50.0 µM).

As for `COC1C(O)C(C)OC(OC2C(Oc3cccc4c(O)c5c(=O)oc6ccc(C)c7c(=O)oc(c34)c5c67)OC(C)C3O[C@H](c4ccccc4)OC32)C1O` (stereo partly specified), the growth inhibition in assay [1] (setting [7]) was 82% (active); in assay [1] (setting [8]), 96% (active); in assay [1] (at 50.0 µM) it was 86.5% (active); in assay [2] (setting [7]) it was 70% (active); in assay [2] (setting [8]), 96% (active); in assay [2] (at 50.0 µM), 88.5% (active). Moreover, the growth inhibition is 73% (active) in assay [3] (setting [7]); 96% (active) in assay [3] (setting [8]); 91% (active) in assay [3] (at 50.0 µM); 59% (inactive) in assay [4] (setting [7]); 96% (active) in assay [4] (setting [8]); 88.3% (active) in assay [4] (at 50.0 µM). For the same molecule, the growth inhibition in assay [5] (setting [7]) was 74% (active); in assay [5] (setting [8]), 95% (active); in assay [5] (at 50.0 µM), 89.6% (active); in assay [6] (setting [7]), 77% (active); in assay [6] (setting [8]) it was 93% (active); in assay [6] (at 50.0 µM), 77.3% (active).

As for `CCN1/C(=C/C=C/C=C/c2sc3ccccc3[n+]2CC)Sc2ccccc21`, the growth inhibition was 97% (active) in assay [1] (setting [7]); 25% (inactive) in assay [1] (setting [8]); 56.1% (inactive) and 66.5% (inactive) in assay [1] (at 50.0 µM); 98% (active) in assay [2] (setting [7]); 28% (inactive) in assay [2] (setting [8]); 64.7% (inactive) and 70.8% (active) in assay [2] (at 50.0 µM). Also, the growth inhibition is 96% (active) in assay [3] (setting [7]); 11% (inactive) in assay [3] (setting [8]); 79.5% (active) and 58.2% (inactive) in assay [3] (at 50.0 µM); 93% (active) in assay [4] (setting [7]); 28% (inactive) in assay [4] (setting [8]); 67.7% (inactive) and 65.2% (inactive) in assay [4] (at 50.0 µM). The growth inhibition was 97% (active) in assay [5] (setting [7]); 1% (inactive) in assay [5] (setting [8]); 53.8% (inactive) and 52.5% (inactive) in assay [5] (at 50.0 µM); 96% (active) in assay [6] (setting [7]); 14% (inactive) in assay [6] (setting [8]); 54.5% (inactive) and 43.6% (inactive) in assay [6] (at 50.0 µM).

With `CC(C)C1=C(O)C2=C(C(=O)C1=O)C1(C)CCCC(C)(C)C1CC2O` (stereo unspecified), the growth inhibition in assay [1] (setting [7]) is 42% (inactive); in assay [1] (setting [8]), 98% (active); in assay [1] (at 50.0 µM), 36.9% (inactive) and 14.3% (inactive); in assay [2] (setting [7]) it was 55% (inactive); in assay [2] (setting [8]), 98% (active); in assay [2] (at 50.0 µM), 22.1% (inactive) and -9.35% (inactive). Also, the growth inhibition in assay [3] (setting [7]) is 48% (inactive); in assay [3] (setting [8]) it was 98% (active); in assay [3] (at 50.0 µM), 45% (inactive) and 39.5% (inactive); in assay [4] (setting [7]), 46% (inactive); in assay [4] (setting [8]), 98% (active); in assay [4] (at 50.0 µM) it was 32.4% (inactive) and 6.45% (inactive). In addition, the growth inhibition in assay [5] (setting [7]) is 75% (active); in assay [5] (setting [8]) it was 97% (active); in assay [5] (at 50.0 µM) it was 56.6% (inactive) and 17.4% (inactive); in assay [6] (setting [7]) it was 56% (inactive); in assay [6] (setting [8]), 98% (active); in assay [6] (at 50.0 µM) it was 83.1% (active) and 21.6% (inactive).

Regarding `COc1ccc(COc2ccc(C(=O)CCN3CCOCC3)cc2)cc1`, the growth inhibition in assay [1] (setting [7]) was 47% (inactive); in assay [1] (setting [8]), 62% (inactive); in assay [1] (at 50.0 µM) it was 96.8% (active); in assay [2] (setting [7]), 38% (inactive); in assay [2] (setting [8]), 80% (active); in assay [2] (at 50.0 µM), 96.5% (active). Further, the growth inhibition in assay [3] (setting [7]) was 61% (inactive); in assay [3] (setting [8]), 87% (active); in assay [3] (at 50.0 µM) it was 97% (active); in assay [4] (setting [7]), 40% (inactive); in assay [4] (setting [8]) it was 46% (inactive); in assay [4] (at 50.0 µM), 93.8% (active). Also, the growth inhibition is 51% (inactive) in assay [5] (setting [7]); 80% (active) in assay [5] (setting [8]); 97.4% (active) in assay [5] (at 50.0 µM); 51% (inactive) in assay [6] (setting [7]); 77% (active) in assay [6] (setting [8]); 96.8% (active) in assay [6] (at 50.0 µM).

The values are drawn from PubChem BioAssay (NCI).
